# Screens as filed in PubChem.
# VP16 counter: VP16 counterscreen qHTS for inhibitors of ROR gamma transcriptional activity | Potency, µM (top dose mostly 53.6 µM), for inactives: top-dose activity, negative = inhibition, hits mostly inhibitors | actives 3.5% (n = 310,000) | Drosophila S2 Gal4-VP16 UAS-luciferase, luminescence, 20 h;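 further: Gal4-VP16 expression switched on by copper sulfate through the metallothionein promoter; nearly all actives have a fitted effect of over 50% in size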
# Sfp PPTase inh: qHTS Assay for Inhibitors of Bacillus subtilis Sfp phosphopantetheinyl transferase (PPTase); 4'-phosphopantetheinyl transferase ffp (Bacillus subtilis), Q9F4F7; Biochemical Sfp PPTase activity, qHTS; Potency, µM, for inactives: largest response in the series, negative = inhibition, hits mostly inhibitors; actives 3.5% (n = 310,000); AID 1490, 2009;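 further: the enzyme is Sfp with the accession as filed and its product quenches rhodamine fluorescence; 0% = enzyme reaction without inhibitor and -100% = no enzyme wells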
#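 With Hepes-Na pH 7.6 buffer containing 10 mM MgCl2, Sfp (15 nM) modified BHQ-2-YbbR (12.5 uM) using rhodamine-CoA (5 uM). Two reads 30 minutes apart at 525/598 nm yielded each well's rate.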
# ALDH1A1 block: qHTS Assay for Inhibitors of Aldehyde Dehydrogenase 1 (ALDH1A1); AID 1030, 2008; Aldehyde dehydrogenase 1A1 (Homo sapiens), P00352; actives 7.3% (n = 220,000); Purified ALDH1A1, NADH fluorescence, propionaldehyde substrate; Potency, µM (doses to about 75.3 µM), without a hit: top-dose activity, negative = inhibition, usual class: inhibitors; active means well fitted inhibition curve with a large enough effect, not every such curve was filed as active; inconclusive means small, poorly fitted or top-dose-only effect, or another doubt; inactive means no such curve, though single readings can be large or run the other way;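 further: plate controls were no enzyme wells and a reference inhibitor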
# Target sequence (P00352 whole entry, looked up): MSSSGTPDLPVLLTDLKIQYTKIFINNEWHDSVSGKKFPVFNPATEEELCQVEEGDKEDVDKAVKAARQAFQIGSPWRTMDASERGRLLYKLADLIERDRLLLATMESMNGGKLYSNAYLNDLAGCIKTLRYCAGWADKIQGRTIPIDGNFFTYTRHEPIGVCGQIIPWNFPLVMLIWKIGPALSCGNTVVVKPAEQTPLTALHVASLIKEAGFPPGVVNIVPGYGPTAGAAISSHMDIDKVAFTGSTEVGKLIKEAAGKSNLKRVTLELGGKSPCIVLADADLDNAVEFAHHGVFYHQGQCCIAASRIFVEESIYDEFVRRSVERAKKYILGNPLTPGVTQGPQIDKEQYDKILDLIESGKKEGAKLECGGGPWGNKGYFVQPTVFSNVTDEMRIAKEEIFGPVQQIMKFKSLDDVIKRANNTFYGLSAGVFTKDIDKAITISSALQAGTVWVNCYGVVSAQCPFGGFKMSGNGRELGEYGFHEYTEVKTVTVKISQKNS
# RORg inh: qHTS for inhibitors of ROR gamma transcriptional activity; actives 5.4% (n = 310,000); Potency, µM (highest dose often 53.6 µM), without a hit: at the top dose activity change, negative = inhibition, usual class: inhibitors; Drosophila S2 Gal4-RORgamma UAS-luciferase reporter, 20 h; AID 2551, 2010; Nuclear receptor ROR-gamma (Mus musculus), P51450; further: nearly all actives have a fitted effect of over 60% in size
#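 Stably transfected Drosophila Schneider cells are the test system, with ROR gamma fused to Gal4 and luciferase under UAS control; luminescence is read after 20 hr of 700 uM copper sulfate induction at ambient temperature.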
# PLK1 PBD block: qHTS for Inhibitors of PLK1-PDB (polo-like kinase 1 - polo-box domain): Primary Screen; actives 2.8% (n = 360,000); Potency, µM, inactives show max response, negative = inhibition, actives largely listed as inhibitors; Plk1 PBD binding of FITC phosphopeptide, fluorescence polarization; Serine/threonine-protein kinase PLK1 (Homo sapiens), P53350; AID 720504, 2013; further: series mostly up to about 57 µM; nearly all actives have a fitted effect of over 65% in size
# * hit, by the source's call; ? = inconclusive; . = not tested or not shown; [ ] = another dose, or the depositor's remark. Only some compounds are listed: those with a hit (about 12% of all), similar ones and a draw of the others. Unless noted, the call rests on the fitted dose curve; in most records, active means well fitted curve in the direction sought with a large enough effect; inconclusive means small, poorly fitted or top-dose-only effect, or another doubt; inactive means no such curve, though single readings can be large; an effect the other way counts as inactive or inconclusive. Unless noted, on the % scale 0 is the no-effect control and ±100 the full control effect; potency means the concentration at half of the fitted maximal effect.
SMILES,VP16 counter,Sfp PPTase inh,ALDH1A1 block,RORg inh,PLK1 PBD block
COc1ccccc1NC(=S)N(Cc1ccc(C(=O)O)cc1)Cc1ccc(OC)c(OC)c1,-7%,-29%,-5%,-6%,-20%
Cc1cc(C=O)sc1[B-](F)(F)F,.,.,.,.,-16%
CC1=CN2C(=N)/C(=C/c3ccc(Sc4ccc(C)cc4)o3)C(=O)N=C2S1,4µM*,-13%,?,2.2µM*,-4%
O=C(CCS(=O)(=O)c1ccc2c(c1)NC(=O)CS2)NCCc1ccccc1,6%,13%,.,-2%,-18%
COc1ccc(C(C)(O)c2nc(-c3ccccc3OC)cs2)cc1 (stereo not drawn),.,.,.,.,-7%
CC1(C)CC(=O)C2=C(C1)OC(N)=C(C#N)C2c1ccoc1 (stereo not drawn),3%,7%,?,11%,4%
COC(=O)c1cn(CC(=O)N2CCCCCC2)c2ccccc12,-5%,1%,10%,27%,-3%
Cc1cccc(NC(=O)c2ccc(C)c(S(=O)(=O)N3CCOCC3)c2)n1,.,.,.,.,-3%
Cc1nc2ccc(NC(=O)c3ccco3)cc2nc1C,?,23%,?,25%,-11%
COc1ccc(C2=NN(C(N)=S)C(c3ccco3)C2)cc1 (stereo not drawn),?,11µM*,18µM*,10µM*,-10%
Cc1c(OCc2nn[nH]n2)ccc2c(-c3ccccc3)cc(=O)oc12,-3%,-9%,16µM*,?,-8%
Cc1cc(C(=O)CSc2nnnn2-c2ccc(O)cc2)c(C)n1C,-26%,-6%,16µM*,3%,24µM*
Cc1ccc(CN2CCC(C)(Oc3cccc(Cl)c3)C2)cc1 (stereo not drawn),.,.,.,.,4%
CCCS(=O)(=O)c1nc(S(=O)(=O)c2ccc(C)cc2)c(NCCN2CCOCC2)s1,1%,-12%,14µM*,?,-10%
CC1=NN(c2ccccc2)C(=O)/C1=C/c1ccc(Cl)cc1,-6%,-23%,.,?,1.9µM*
S=c1nc[nH]c2c1ncn2C1CCCO1 (stereo not drawn),-15%,4µM*,13µM*,-11%,27µM*
CC(C)CCC[C@@H](C)[C@@H]1CC[C@H]2C3=CC=C4CC(O)CC[C@]4(C)[C@H]3CC[C@@]21C (stereo partly drawn),?,?,.,-29%,.
COc1cc(/C=C/C(=O)Nc2nnc(CC(C)(C)C)s2)cc(OC)c1OC,?,45µM*,?,0%,8.4µM*
O=C(NCc1ccccc1)c1ccc2nccnc2c1,-4%,2%,-1%,8%,-4%
COc1ccc(S(=O)(=O)N(C)CC(=O)N2CCN(Cc3ccccc3)CC2)cc1C,5%,0%,16µM*,0%,-2%
Cc1cccc(-c2cc3nc4c(c(NCc5ccco5)n3n2)CCCC4)c1,-13%,50µM*,?,?,-7%
COC(=O)c1cc(NC(=O)c2ccc([N+](=O)[O-])cc2)c(=O)oc1C,0%,-15%,?,26%,-6%
CN(C)S(=O)(=O)c1ccc(C(=O)NCc2nnc(SCC(=O)Nc3ccc(F)cc3)n2-c2ccc(F)cc2)cc1,-10%,0%,7.1µM*,23%,8%
O=C(Cc1ccccc1)Nc1nnc(-c2ccccc2)o1,3.5µM*,24%,.,1.1µM*,8%
O=C(Cn1nc(CNc2ccc(Br)cc2)[n+]2c1CCCCC2)c1ccc([N+](=O)[O-])cc1,?,56µM*,.,?,-16%
SMILES,VP16 counter,Sfp PPTase inh,ALDH1A1 block,RORg inh,PLK1 PBD block
c1ccc(-c2csc3ncnc(N4CCOCC4)c23)cc1,2%,11%,-2%,0%,-10%
CC(C)C[C@H](NC(=O)c1[nH]cnc1C(=O)N[C@H](C)c1ccccc1)C(=O)OCc1ccccc1,5µM*,18%,?,6.3µM*,0%
C=CCn1c(SCC(=O)c2ccccc2)nnc1-c1ccc2c(c1)OCO2,-6%,?,25µM*,-31%,-23%
CCN1C(=O)c2cccc3c(NC(=O)C(C)(C)C)ccc1c23,13%,10%,?,6%,-5%
Cc1ccc(N2CCN(/N=C/c3ccncc3)CC2)cc1,14µM*,-6%,2%,-3%,-9%
CCCCCCn1c(=O)n2n(c1=O)C[C@]1(OC(=O)NC3CCCC3)CN(S(=O)(=O)c3ccc(C)cc3)C[C@]1(O)C2,.,.,.,.,5%
Cc1ccc(N=C2NC(=O)/C(=C/c3cccn3C)S2)cc1C,-26%,14%,7%,-44%,-7%
CCC(C(=O)C(C)C(O)C(C)CCc1ccc(C)c(O)c1C(=O)O)C1OC(CC)(C2CC[C@@](O)(CC)C(C)O2)CC1C (stereo partly drawn),10µM*,12%,-1%,?,.
CC(C)(C)c1cc[n+](C2=C([O-])c3ccccc3C(=O)/C2=N\S(=O)(=O)c2ccccc2)cc1,6.3µM*,-12%,.,5.6µM*,-1%
CCCC(=O)Nc1ccc2oc(-c3ccc(OC)c(Br)c3)nc2c1,-21%,10%,?,18%,-1%
C[C@H](CO)N1C[C@H](C)[C@@H](CN(C)Cc2ccccc2)OCc2cnnn2CCCC1=O,.,.,.,.,-9%
Cn1cnnc1Sc1ccc(C(=O)NCCC23CC4CC(CC(C4)C2)C3)cc1[N+](=O)[O-],-11%,5%,2.8µM*,-15%,-1%
Cc1cc(C)c(C#N)c(OCC2CCCO2)n1 (stereo not drawn),.,.,.,.,-1%
CCC(C)c1ccccc1N1CC(C(=O)N(C)CC(=O)Nc2cccc(F)c2)CC1=O (stereo not drawn),.,.,.,.,4%
CCOC(=O)C(C)N1C(=O)S/C(=C\c2ccc(-c3ccccc3C(=O)O)o2)C1=O (stereo not drawn),-6%,-17%,.,0%,?
C=CCc1cccc(/C=N/NC(=O)CNc2ccccc2)c1O,?,6%,4%,1.6µM*,1%
O=C(Nc1nc2ccccc2n1CCN1CCCCC1)c1ccco1,?,7%,7%,0%[10 µM],1%
CCCCN(CC)S(=O)(=O)c1ccc(C(=O)Nc2nnc(-c3cccs3)o2)cc1,0.13µM*,31%,?,0.028µM*,?
CC(C)=CCC[C@H](C)C[C@@H]1CC2=C(C(=O)OC(C)(C)O2)[C@@H](c2ccc(F)cc2)O1,.,.,.,.,-2%
CCCc1nc2ccccc2c(=O)n1/N=C/c1ccccc1O,10µM*,13%,?,2.5µM*,0%
O=c1cc(-c2ccccc2)nc2cc(-c3ccco3)[nH]n12,-8%,25µM*,?,?,-2%
